Assay outcomes from PubChem.
B2AR arrestin: agonists driving beta-arrestin recruitment to human beta2-adrenergic receptor | P07550 | beta-arrestin recruitment to beta2AR, cell-based reporter | Potency, µM (highest dose often 46.1 µM), inactives show at the highest dose activation, hits mostly activators | 330,000 compounds, 0.02% hits;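 also: potency is read from the fitted curve at half-maximal effect; 0% = DMSO controls and full agonism = EC100 isoproterenol or metaproterenol; nearly all actives have a fitted effect of over 65% in size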
Target sequence (P07550 whole entry, looked up): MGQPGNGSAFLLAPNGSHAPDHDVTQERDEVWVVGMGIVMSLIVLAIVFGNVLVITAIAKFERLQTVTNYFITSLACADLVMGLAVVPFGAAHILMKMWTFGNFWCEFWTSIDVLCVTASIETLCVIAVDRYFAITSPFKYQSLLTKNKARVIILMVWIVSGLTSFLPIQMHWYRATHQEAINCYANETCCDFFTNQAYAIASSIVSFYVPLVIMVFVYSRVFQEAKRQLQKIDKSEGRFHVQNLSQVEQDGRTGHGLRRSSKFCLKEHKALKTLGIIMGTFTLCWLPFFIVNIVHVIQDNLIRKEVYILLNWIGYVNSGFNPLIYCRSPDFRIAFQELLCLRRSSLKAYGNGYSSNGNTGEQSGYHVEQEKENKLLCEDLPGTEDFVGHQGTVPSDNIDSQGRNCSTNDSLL
p53 reactivator: restores transcriptional activity of mutant p53; 320,000 compounds, 0.063% hits; H1299 p53-A138V BP100-luciferase reporter, luminescence, 24 h; Potency, µM (titrated, usually from 92.2 µM), without a hit: at the highest dose activity change, positive = activation, most hits filed as activators; AID 504706; also: potency is read from the fitted curve at half-maximal effect; % of control where 0% means no effect; nearly all actives have a fitted effect of over 45% in size
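p53-null H1299 cells stably carrying temperature-sensitive p53-A138V and a BP100-luciferase reporter were pinned with compounds (4-point, 1:5 series) and held 24 hrs at 37 deg C. Luminescence was read 10 min after detection reagent.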
Giardia killer: Giardia lamblia killing; AID 540267; Giardia lamblia trophozoite viability; activity change, % at 7.66 µM, hits read low; 340,000 compounds, 0.15% hits; in the data active = activity change below about -80%; inconclusive = between about -30% and that limit;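 also: parasites exposed to compound for two days anaerobically before the ATP read; % is scaled to controls: 0 for no effect and ±100 for the full control effect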
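Each well holds 100 Giardia trophozoites and compound. After two days (48 hrs) at 37 deg C in anaerobic conditions, ATP is quantified by luminescence.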
ClpP mod: qHTS Assay for Activators of ClpP. ATP-dependent Clp protease proteolytic subunit (Bacillus subtilis (strain 168)), P80244. purified B. subtilis ClpP, FRET peptide cleavage, 20 min. Potency, µM (top dose mostly 57.5 µM), for the others: at the top dose activity change, negative = active. 340,000 compounds, 1.9% hits. AID 651965, 2013; active = well fitted falling curve with a large enough effect; inconclusive = small, poorly fitted or top-dose-only effect; inactive = no such curve, though single readings can be large or run the other way; also: potency is read from the fitted curve at half-maximal effect; the source files actives as falling curves though it sought activators and does not explain the sign; nearly all actives have a fitted effect of over 65% in size
Target sequence (P80244 whole entry, looked up): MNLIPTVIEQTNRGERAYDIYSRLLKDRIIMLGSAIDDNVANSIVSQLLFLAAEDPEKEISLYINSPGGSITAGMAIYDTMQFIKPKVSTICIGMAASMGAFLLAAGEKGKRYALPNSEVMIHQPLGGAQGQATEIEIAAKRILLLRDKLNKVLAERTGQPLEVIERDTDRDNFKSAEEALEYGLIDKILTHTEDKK
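Purified B. subtilis ClpP, 10 microg/mL final in Tris/HCl pH8 with KCl, BSA, glycerol and Tween-20, cleaved an Abz/nitrotyrosine-quenched decapeptide. Fluorescence (ex 320, em 430) was read at 0 and 20 min at room temperature. Delta was normalized to 5.8 microM ADEP and DMSO/no-enzyme controls.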
Mito fusion act: mitochondrial division inhibition or fusion activation; S. cerevisiae fusion-defective mutant growth rescue, CellTiterGlo 48 h; AID 485298; Potency, µM (top dose mostly 46.1 µM), for the others: top-dose growth rescue (activation), actives largely listed as activators; 320,000 compounds, 0.23% hits; also: potency is read from the fitted curve at half-maximal effect; % of control where 0% means no effect; nearly all actives have a fitted effect of over 45% in size
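Luminescent cell viability in 1536-well qHTS format served as the measure of rescued growth in ts fusion-mutant S. cerevisiae cultured on non-fermentable YPEG for 48 hours at 37C.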
uPA generation: cell surface uPA generation inhibition. cell surface uPA generation assay, qHTS. Potency, µM (highest dose often 38.3 µM), for inactives: at the highest dose activity change, negative = inhibition, hits mostly inhibitors. 330,000 compounds, 0.31% hits. AID 540303; active = well fitted inhibition curve with a large enough effect; inconclusive = small, poorly fitted or top-dose-only effect; inactive = no such curve, though single readings can be large or run the other way; tested in mouse RAW 264.7 cells; also: potency is read from the fitted curve at half-maximal effect; % is scaled to controls: 0 for no effect and ±100 for the full control effect; nearly all actives have a fitted effect of over 55% in size
* marks the source's active call; other numbers are inactive results; ? = inconclusive; · = not tested or not shown; ! = a repeat was not active; [ ] = dose if it differs, or a comment. An excerpt weighted towards active compounds, which were near 2.1% of everything screened. Unless noted, calls follow the shape of the dose curve; as a rule, active = well fitted curve in the direction sought with a large enough effect; inconclusive = small, poorly fitted or top-dose-only effect, or another doubt; inactive = no such curve, though single readings can be large; an effect the other way counts as inactive or inconclusive.

SMILES	B2AR arrestin	p53 reactivator	Giardia killer	ClpP mod	Mito fusion act	uPA generation
O=S(=O)(c1ccc(Br)cc1)c1nnn2c1nc(NCc1cccs1)c1sccc12	·	·	·	28.2µM*	·	·
COc1ccc(/C=C2\N=C(c3ccc(C)cc3)OC2=O)cc1	-0.5%	·	5.8	25.1µM*	-1.8%	0.5%
COc1ccccc1C(=O)NCCSCc1ccccc1Cl	-0.2%	-11.7%	20.2	7.08µM*	3.1%	6.0%
COC(=O)CN(C(=O)CSc1nnc(-c2cccc(OC)c2)o1)c1ccc(OC)cc1	0.2%	1.1%	26.7	15.8µM*	-30.6%	-1.6%
Cc1ccnc(SCC(=O)c2ccc([N+](=O)[O-])cc2)n1	-0.8%	12.9%	-0.6	15.8µM*	2.0%	2.6%
O=C(NCCc1ccc(Cl)cc1)c1ccc(CS(=O)(=O)Cc2ccccc2F)o1	·	·	·	0.8%	·	·
CCOc1cc(CNC(=O)c2ccc3nc(C(C)C)oc3c2)cc(OCC)c1OCC	·	·	·	-4.1%	·	·
COc1ccc2nc(SC(C(=O)c3ccccc3)c3ccccc3)nc(C)c2c1 (configuration not stated)	-0.3%	6.8%	-0.4	·	11.5%	-2.6%
CCN1C(=O)c2ccccc2Sc2ccc(NC(=O)Nc3cccc([N+](=O)[O-])c3C)cc21	·	·	·	-3.1%	·	·
O=C(NCC(c1ccc(Cl)cc1)N1CCCCC1)c1ccccc1 (configuration not stated)	·	·	·	-3.0%	·	·
CCC(C)NC(=O)CSc1nc2cc3c(cc2c(=O)n1CCCCCC(=O)NCc1ccc(OC)cc1)OCO3 (configuration not stated)	·	·	·	1.9%	·	·
Cc1ccc(CNC(=O)CSc2ncc(S(=O)(=O)c3ccc(C)c(Cl)c3)c(=O)[nH]2)cc1	·	·	·	-0.2%	·	·
COC(=O)C1=CN(C(C)C)C=C(C(=O)OC)C1c1cccc(OC)c1	-0.9%	-3.7%	-11.8	30.8%	4.4%	3.7%
CC(=O)c1cc(-c2ccccc2)n(CCC(=O)Nc2ccc(C(C)C)cc2)c1C	·	·	·	-8.4%	·	·
COc1ccc(C(=O)N/N=C(\C)Cn2nc([N+](=O)[O-])cc2C)cc1	-0.3%	4.5%	7.3	11.2µM*	-0.1%	-3.1%
O=C(NCc1ccccc1)Nc1cccn(Cc2ccc(F)cc2)c1=O	-0.4%	-4.2%	-7.7	31.6µM*	-7.6%	1.0%
O=C(CCc1c[nH]c2ccccc12)Nc1ccc(S(=O)(=O)Nc2ncccn2)cc1	0.3%	2.2%	-14.8	31.6µM*	-5.6%	5.7%
O=C(O)CSc1nnc(COc2cccc3cccnc23)n1-c1cccc(C(F)(F)F)c1	0.2%	1.1%	12.5	·	-4.9%	0.9%
Cn1nnnc1SCC(=O)Nc1ccccc1Cc1ccccc1	0.5%	0.4%	9.4	-0.8%	2.9%	-1.2%
Cc1ccn2cc(-c3cccc(NC(=O)CCC(=O)O)c3)nc2c1	-0.8%	·	?	3.7%	-2.5%	3.55µM*
O=[N+]([O-])c1cc2cccnc2c2ncccc12	3.2%	18.8%	-87.7*	-1.4%	-1.5%	-11.5%
Cc1ccc(C)c(S(=O)(=O)c2nnn3c2nc(NC2CCCC2)c2sccc23)c1	·	·	·	31.6µM*	·	·
CCOc1ccc(-c2nnc(SCC(=O)NCc3ccc(Cl)cc3)o2)cc1	·	·	·	-9.6%	·	·
COc1ccc(OC)c(NC(=O)c2c(NCc3ccc(C)o3)sc3c2CCC(C)C3)c1 (configuration not stated)	·	·	·	-1.0%	·	·
O=C(CSc1nnc(-c2cc(-c3cccs3)nc3ccccc23)o1)NC1CCCCC1	-0.7%	-1.3%	20.2	?	3.2%	-7.1%
SMILES	B2AR arrestin	p53 reactivator	Giardia killer	ClpP mod	Mito fusion act	uPA generation
Cc1ccc(N=C/C(C(=O)C(F)(F)F)=C(\O)c2ccco2)cc1Cl	1.0%	?	11.8	15.8µM*	-1.6%	-3.1%
CCCCNc1c(-c2ccc(OC)c(SC(C)CC)c2)nc2cc(C)ccn12 (configuration not stated)	0.1%	6.7%	7.1	27.3µM*!	·	-20.3%
COc1ccc2nc(SCCOC(=O)Nc3ccc(Cl)cc3)nc(C)c2c1	-0.9%	-14.5%	0.0	28.2µM*	29.8%	0.2%
Fc1cnc(N2CCN(c3ccccc3)CC2)nc1N1CCN(c2ccccc2)CC1	0.1%	-11.0%	-7.0	31.6µM*	·	4.2%
COc1cccc2[nH]c3c(N4CCC(C)CC4)ncnc3c12	-1.1%	1.0%	5.7	14.1µM*	2.3%	·
Cc1ccn2c(/C=N/OCc3cccc(F)c3)c(-c3ccc(Cl)cc3)nc2c1	0.2%	-2.0%	2.7	25.1µM*	-1.7%	2.8%
CCC(=O)N1CCCc2cc(S(=O)(=O)N3CCC(C(=O)Nc4ccccc4CC)CC3)ccc21	·	·	·	-3.2%	·	·
COc1ccccc1-n1nc(-c2ccccc2)c2cnc3cc(C(F)(F)F)ccc3c21	·	·	·	-2.9%	·	·
Cc1ccc2[nH]c3c(=O)n(Cc4ccncc4)cnc3c2c1	0.2%	1.4%	14.1	14.1µM*	-0.6%	4.9%
COc1cc2c(cc1OC)C1=NC(=O)CN1C(SCc1ccccc1)=N2	-0.2%	-13.8%	8.1	22.4µM*	10.4%	0.9%
CCC(=O)Nc1cccc(-c2ccc(N3CCCCC3)nn2)c1	-0.1%	?	?	-10.3%	13.2%	0.891µM*
COc1ccc2oc(C(=O)OC(C)C(=O)NC3(C#N)CCCCC3)c(C)c2c1 (configuration not stated)	-1.0%	-3.3%	7.6	25.1µM*	7.7%	-0.1%
CN(CC(=O)N1CCN(c2ncccn2)CC1)S(=O)(=O)c1ccc(Cl)cc1	-0.1%	-1.1%	-10.8	·	-8.8%	-1.1%
Cc1ccc(-c2csc(NC(=O)C3CC(=O)N(c4ccc5c(c4)OCCO5)C3)n2)o1 (configuration not stated)	·	·	-1.2	0.4%	·	·
Cc1ccc(-c2nnn(C(C)C(=O)N3c4ccccc4CCc4ccccc43)n2)cc1 (configuration not stated)	-0.5%	·	-10.8	-23.9%	14.1µM*	10.5%
COCC(=O)NNC(=O)c1ccccc1OC	-0.2%	7.7%	11.8	·	-1.2%	1.5%
C=CCSC1=C(C#N)C(c2ccccc2C)CC(=O)N1 (configuration not stated)	-0.3%	-9.7%	2.0	28.2µM*	6.1%	0.3%
O=C1C2C3C=CC(C3)C2C(=O)N1c1ccncc1 (configuration not stated)	0.1%	2.9%	3.1	?	-1.9%	3.3%
Cc1ccc(NC(NC(=O)OCCn2c([N+](=O)[O-])cnc2C)C(Cl)(Cl)Cl)cc1 (configuration not stated)	-1.8%	-0.4%	·	·	-20.5%	·
Cc1cc(-c2ccccc2)nc(Oc2cccc(C(F)(F)F)c2)c1S(C)(=O)=O	1.0%	6.0%	-5.0	35.5µM*	1.7%	5.5%
COc1ccc(NC(=O)C2C3C=CC4(O3)C2C(=O)N(CCN2CCCCC2)C4C(=O)NC2CCCC(C)C2C)cc1 (configuration not stated)	-0.1%	3.2%	-14.6	·	31.6µM*	-5.2%
Cc1ccnc(NC(=O)c2sc3ccccc3c2Cl)c1	-0.6%	?	-80.2*	-17.2%	-0.7%	-3.1%
Cc1ccccc1Cn1c(CN2CCC(C(=O)NCCN(C)C)CC2)cc2ccccc21	·	·	·	-1.6%	·	·
